The text below walks through data of PubChem BioAssay.

Assay [1] has as its system PRMT1 (protein arginine N-methyltransferase 1). Kind of assay: PRMT1 binders on small-molecule microarrays, primary screen, biochemical, small-molecule microarray, 635 nm fluorescence (AID 1088).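 Further: binding of Prmt1 protein to compounds spotted on small-molecule microarray slides.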 As to conditions: small-molecule microarray binding, higher = more signal.
The nature of assay [2]: yeast growth modulation, basal conditions, primary screen, YJM789 clinical isolate, OD600, 24 h (AID 1089).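 Further: growth of clinical yeast isolate S. cerevisiae YJM 789 seeded 1000 cells per well; test concentration not given here.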 As to conditions: S. cerevisiae YJM789 growth, higher = more signal, called active from +8 up or from −8 down.
Assay [3] in a line: fission yeast growth modulation, primary screen, strain 972, OD600, 24 h, no modulator (AID 1090).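 Further: basal condition with compound alone and no growth modifier present; test concentration not given here.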 The note with it: S. pombe 972 growth, higher = more signal, called active from +8 up or from −8 down.
Assay [4] is described as follows: S. cerevisiae growth modulation with rapamycin, primary screen, strain BY4716, OD600, 96 h (AID 1091). Further: test concentration not given here. The note with it: higher = more signal, called active from +8 up or from −8 down.
The target in assay [5] is Torsin-1A-interacting protein 2 (Homo sapiens) (UniProt Q8NFQ8). Kind of assay: LULL1 binders on small-molecule microarray, primary screen, cell lysate, human LULL1 lysate, 635/667 nm fluorescence (AID 1092).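 Further: probe is lysate of COS7 cells overexpressing human LULL1; score merges per-feature 667 nm fluorescence with signal-to-noise.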 As to conditions: hLULL1 lysate binding, 635 nm fluorescence, higher = more signal.
Chain of Torsin-1A-interacting protein 2 (Homo sapiens) (Q8NFQ8 whole entry, looked up): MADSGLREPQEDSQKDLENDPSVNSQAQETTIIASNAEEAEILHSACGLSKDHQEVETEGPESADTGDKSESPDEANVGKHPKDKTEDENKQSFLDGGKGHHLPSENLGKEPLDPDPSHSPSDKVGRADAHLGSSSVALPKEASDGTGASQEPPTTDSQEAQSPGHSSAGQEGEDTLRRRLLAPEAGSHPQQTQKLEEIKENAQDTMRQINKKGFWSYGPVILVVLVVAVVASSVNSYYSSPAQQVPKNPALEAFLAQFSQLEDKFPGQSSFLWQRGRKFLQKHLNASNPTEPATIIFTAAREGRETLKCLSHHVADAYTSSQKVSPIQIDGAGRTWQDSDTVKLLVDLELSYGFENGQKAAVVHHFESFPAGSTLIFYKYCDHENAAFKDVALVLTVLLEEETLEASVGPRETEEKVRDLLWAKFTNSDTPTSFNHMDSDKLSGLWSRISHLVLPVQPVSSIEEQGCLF
Assay [6] in a line: E. coli growth modulation, two-sided OD650, primary screen, E. coli filamentation project, strain DRC41, 24 h (AID 1093).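 Further: MC1000 strain lacking acrAB efflux and sulA so SOS filamentation is blocked; test concentration not given here.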 As to conditions: OD650, 24 h, higher = more signal, called active from +8 up or from −8 down.
Assay [7] can be described thus: small-molecule microarray binders of probe aLefty2, primary screen, biochemical, biotinylated probe, 635/667 nm fluorescence (AID 1094).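 Further: score merges spot fluorescence near 667 nm with spot signal-to-noise ratio.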 The note with it: higher = more signal.
Assay [8] relates to Noggin (protein binding on small-molecule microarray). Put plainly: Noggin binders on small-molecule microarray, primary screen, biochemical, 635/667 nm fluorescence (AID 1095).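 Further: score merges 667 nm feature fluorescence with signal to noise over triplicate slides.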 As to conditions: 635 nm fluorescence, higher = more signal.
For assay [9], the target named is Neurogenic locus notch homolog protein 3 (Homo sapiens) (UniProt Q9UM47). Kind of assay: NOTCH3 binders on small-molecule microarray, primary screen, biochemical, 635/667 nm fluorescence (AID 1096). As to conditions: NOTCH3 binding, 635 nm fluorescence, higher = more signal.
Chain of Neurogenic locus notch homolog protein 3 (Homo sapiens) (Q9UM47 whole entry, looked up): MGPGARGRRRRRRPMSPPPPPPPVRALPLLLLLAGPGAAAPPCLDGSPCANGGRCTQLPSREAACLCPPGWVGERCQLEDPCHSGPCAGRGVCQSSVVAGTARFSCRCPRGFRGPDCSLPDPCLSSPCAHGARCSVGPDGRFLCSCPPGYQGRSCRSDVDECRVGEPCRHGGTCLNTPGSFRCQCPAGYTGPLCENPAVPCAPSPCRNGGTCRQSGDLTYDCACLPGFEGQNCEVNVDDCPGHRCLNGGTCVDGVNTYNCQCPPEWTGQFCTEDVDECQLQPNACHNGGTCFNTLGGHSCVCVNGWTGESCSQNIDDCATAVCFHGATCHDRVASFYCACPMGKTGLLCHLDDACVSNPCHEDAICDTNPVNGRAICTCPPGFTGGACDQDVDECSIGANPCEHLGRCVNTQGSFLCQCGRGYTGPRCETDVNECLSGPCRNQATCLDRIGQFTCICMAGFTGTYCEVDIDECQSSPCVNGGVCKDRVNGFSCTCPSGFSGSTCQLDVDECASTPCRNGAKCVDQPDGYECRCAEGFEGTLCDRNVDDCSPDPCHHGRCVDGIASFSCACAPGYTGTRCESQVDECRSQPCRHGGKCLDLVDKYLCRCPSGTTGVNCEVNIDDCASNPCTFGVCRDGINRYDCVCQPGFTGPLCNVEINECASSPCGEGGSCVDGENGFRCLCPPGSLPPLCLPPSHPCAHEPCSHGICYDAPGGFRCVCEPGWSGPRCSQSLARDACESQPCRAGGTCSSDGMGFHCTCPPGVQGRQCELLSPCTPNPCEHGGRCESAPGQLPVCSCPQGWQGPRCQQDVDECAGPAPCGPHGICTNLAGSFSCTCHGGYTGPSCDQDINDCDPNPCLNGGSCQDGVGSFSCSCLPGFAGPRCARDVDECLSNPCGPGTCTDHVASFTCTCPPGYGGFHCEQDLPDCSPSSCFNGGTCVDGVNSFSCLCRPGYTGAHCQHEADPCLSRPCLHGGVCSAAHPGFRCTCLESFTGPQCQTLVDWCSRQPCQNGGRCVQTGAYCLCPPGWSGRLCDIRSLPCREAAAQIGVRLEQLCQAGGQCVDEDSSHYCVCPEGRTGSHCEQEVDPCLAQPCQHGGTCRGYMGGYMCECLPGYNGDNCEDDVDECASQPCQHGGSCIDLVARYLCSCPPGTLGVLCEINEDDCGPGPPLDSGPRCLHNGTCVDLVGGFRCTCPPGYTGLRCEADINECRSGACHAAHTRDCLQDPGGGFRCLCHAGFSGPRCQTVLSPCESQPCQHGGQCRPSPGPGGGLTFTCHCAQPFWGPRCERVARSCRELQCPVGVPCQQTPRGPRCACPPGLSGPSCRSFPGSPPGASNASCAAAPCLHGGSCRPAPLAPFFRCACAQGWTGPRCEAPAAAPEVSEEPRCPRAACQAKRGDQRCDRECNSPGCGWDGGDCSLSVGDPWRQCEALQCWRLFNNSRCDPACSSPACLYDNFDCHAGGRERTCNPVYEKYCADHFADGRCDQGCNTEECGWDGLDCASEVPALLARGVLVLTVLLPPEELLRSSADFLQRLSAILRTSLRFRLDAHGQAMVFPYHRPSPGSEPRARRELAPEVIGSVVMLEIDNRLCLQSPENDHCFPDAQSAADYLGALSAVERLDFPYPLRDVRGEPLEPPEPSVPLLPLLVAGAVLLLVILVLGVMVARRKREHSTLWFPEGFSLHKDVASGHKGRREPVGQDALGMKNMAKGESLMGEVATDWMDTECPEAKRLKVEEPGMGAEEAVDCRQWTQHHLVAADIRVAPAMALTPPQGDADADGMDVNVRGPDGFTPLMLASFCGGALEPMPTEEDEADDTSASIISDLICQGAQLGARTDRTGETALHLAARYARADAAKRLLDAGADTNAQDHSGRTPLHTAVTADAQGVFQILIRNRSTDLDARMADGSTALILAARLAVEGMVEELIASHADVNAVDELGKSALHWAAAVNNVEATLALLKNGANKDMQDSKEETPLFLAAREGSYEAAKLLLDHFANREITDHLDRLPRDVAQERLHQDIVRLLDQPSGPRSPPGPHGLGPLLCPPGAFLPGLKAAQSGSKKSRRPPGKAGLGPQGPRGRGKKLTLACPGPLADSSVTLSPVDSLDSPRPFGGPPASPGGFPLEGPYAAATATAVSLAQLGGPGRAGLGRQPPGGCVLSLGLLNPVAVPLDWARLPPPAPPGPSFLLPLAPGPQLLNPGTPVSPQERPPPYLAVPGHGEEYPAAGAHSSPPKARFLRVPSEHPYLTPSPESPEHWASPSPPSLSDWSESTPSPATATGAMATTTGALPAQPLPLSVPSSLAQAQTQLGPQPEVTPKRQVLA
Assay [10] is described as follows: small-molecule microarray binders of probe aEGFR, primary screen, biochemical, biotinylated probe, 635/667 nm fluorescence (AID 1097).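 Further: probe is a biotinylated anti-EGFR antibody binding compounds printed on slides; score combines fluorescence near 667 nm and signal to noise of each spot.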 The note with it: higher = more signal.

Activity calls are given as the source filed them.

On to `CCOC(=O)C[C@H]1[C@H](OC(=O)c2ccccc2-c2ccccc2)[C@@H](NC(=O)CC(C)C)c2cc(OCCCO)ccc2N1C(=O)c1ccccc1`, for which the composite z-score in [1] is 0.768; in [5], 0.583; in assay [7], -0.0859; in assay [8] it was 1.3; in assay [9], 1.09; in assay [10], -0.159. For the same compound, the z-score in [2] is -0.959 (inactive); in assay [3] it was -0.613 (inactive); in [4] it was -1.52 (inactive); in [6], 0.482 (inactive).

As to `CCOC(=O)C1=CC[C@@H](c2ccccc2)N(S(=O)(=O)c2ccc(C)cc2)[C@@H]1C#N`, the composite z-score in assay [1] was 0.712; in assay [5], 2.69; in assay [7] it was 0.0979; in [8] it was -0.59; in assay [9] it was 0.749; in assay [10], -0.013. The z-score in [2] is -0.671 (inactive); in assay [3], -2.08 (inactive); in [4], 0.529 (inactive); in assay [6] it was 0.405 (inactive).

Regarding `CCOC(=O)C1=CCC(c2ccncc2)N(S(=O)(=O)c2ccc(C)cc2)C1` (stereo not given), the composite z-score in assay [1] is 1.36; in assay [5] it was 3.84; in assay [7] it was -0.0585; in assay [8], 0.361; in assay [9] it was 1.09; in assay [10] it was 0.0642. In addition, the z-score was -2.24 (inactive) in [2], -2.69 (inactive) in [3], 8.79 (active) in [4] and 0.336 (inactive) in assay [6].

With `CC(C)(C)OC(=O)CC[C@]1(C(N)=O)N=C(c2ccc(OCCCO)cc2)O[C@H]1c1ccccc1N=[N+]=[N-]`, the composite z-score in [1] is 0.138; in assay [5] it was 2.75; in assay [7], 0.0598; in assay [8], -0.165; in assay [9], 0.206; in assay [10], 0.141. Besides, the z-score in [2] is 1.37 (inactive); in assay [3], 0.138 (inactive); in [4], 0.467 (inactive); in assay [6] it was 0.626 (inactive).

As for `C=CCNC(=O)[C@H]1[C@@H]2C(=O)O[C@@H](c3ccccc3)[C@@H](c3ccccc3)N2[C@@H](c2ccc(OCCO)cc2)[C@]12C(=O)Nc1ccc(C#Cc3ccc(OC)cc3)cc12`, the composite z-score in assay [1] amounted to 1.56; in [5], 2.75; in [7], 0.326; in assay [8] it was 1.27; in assay [9], 1.11; in assay [10], 0.166. Further, the z-score in assay [2] is 3.23 (inactive); in [3], 2.1 (inactive); in [4], 5.57 (inactive); in assay [6], 0.741 (inactive).

Turning to `COC(=O)Cn1c(C(=O)N(C)C)cc2c1C[C@H]1CN(C(=O)c3ccccc3)[C@@](Cc3ccccc3)(C(=O)OC)[C@@H]21`, the composite z-score is -0.858 in [1]; 1.36 in assay [5]; 0.0022 in assay [7]; 0.449 in assay [8]; 0.0571 in [9]; 0.25 in assay [10]. Also, the z-score is -0.561 (inactive) in assay [2], -0.103 (inactive) in [3], -0.207 (inactive) in assay [4] and -0.537 (inactive) in assay [6].

For `CN1C(=O)C2C=CC(C(O)COCc3ccccc3)N(Nc3ccc([N+](=O)[O-])cc3[N+](=O)[O-])C2C1=O` (stereo not given), the composite z-score in [1] is 0.332; in assay [5], 1.78; in [7], 0.229; in assay [8] it was -0.39; in [9] it was -0.282; in assay [10] it was -0.146. The z-score in assay [2] was 0.629 (inactive); in assay [3], -1.58 (inactive); in assay [4] it was 0.308 (inactive); in [6], -0.278 (inactive).

In the case of `COCCOC(=O)N1C(=O)[C@@]2(c3cc(C#CCNC(N)=O)ccc31)[C@H](C(N)=O)[C@H]1C(=O)O[C@H](c3ccccc3)[C@H](c3ccccc3)N1[C@@H]2c1ccc(O)cc1`, the composite z-score in [1] was 0.46; in [5] it was 0.634; in assay [7], 0.0362; in [8], 0.173; in assay [9] it was -0.564; in assay [10], -0.0828. For the same compound, the z-score in assay [2] is 0.898 (inactive); in [3], -0.173 (inactive); in [4] it was 0.449 (inactive); in assay [6], 1.19 (inactive).

For the compound `CC(C)C[C@H]1NC(=O)CNC(=O)[C@@]23C(=O)N[C@@H](Cc4ccccc4)C2[C@H](C)[C@@]2(C)O[C@H]2C3/C=C/C/C=C\CNC1=O` (stereo not given in full), the composite z-score in assay [1] is 1.08; in assay [5], 0.921; in assay [7], -0.157; in [8], 0.104; in assay [9], 0.713; in [10] it was -0.105. In addition, the z-score in assay [2] is -0.599 (inactive); in assay [3] it was 0.189 (inactive); in assay [4], -0.612 (inactive); in assay [6] it was -0.743 (inactive).

Take `COCCOC(=O)N1C(=O)[C@@]2(c3cc(C#CCCO)ccc31)[C@H](c1ccc(O)cc1)N1[C@H](c3ccccc3)[C@H](c3ccccc3)OC(=O)[C@H]1[C@@H]2C(=O)NC[C@H](O)c1ccccc1`: the composite z-score is 1.53 in [1]; 2.15 in assay [5]; -0.195 in assay [7]; 0.697 in assay [8]; 1.03 in assay [9]; -0.103 in [10]. In addition, the z-score in assay [2] is 1.08 (inactive); in [3], 0.933 (inactive); in assay [4], 3.26 (inactive); in assay [6], 1.76 (inactive).

As to `C=C(C(=O)CC[C@@H](OC(=O)c1ccccc1-c1ccccc1C(=O)O)c1cccc(OCCO)c1)C(C)C`, the composite z-score is 1.46 in assay [1]; -0.104 in assay [5]; -0.118 in [7]; 0.782 in assay [8]; 0.164 in [9]; -0.182 in [10]. Moreover, the z-score in assay [2] is 0.433 (inactive); in assay [3], -0.0072 (inactive); in [4], -0.641 (inactive); in assay [6], 0.355 (inactive).

`COC(=O)[C@@]1(Cc2ccccc2)[C@H]2c3cc(C(=O)N(C)C)n(CCF)c3C[C@H]2CN1C(=O)c1ccccc1`: the composite z-score was 0.479 in assay [1]; 2.21 in assay [5]; 0.534 in [7]; -0.669 in [8]; 0.782 in assay [9]; 0.21 in assay [10]. Also, the z-score is 0.176 (inactive) in [2], 1.18 (inactive) in assay [3], 0.678 (inactive) in assay [4] and -0.0418 (inactive) in assay [6].

In the case of `C=CCN1C(=O)[C@@]2(O[C@@H](CCO)[C@H]([Si](C)(C)c3ccc(OC)cc3)[C@H]2C)c2cc(N3CCCCC3=O)ccc21`, the composite z-score in [1] was 1.55; in [5], 2.24; in assay [7], -0.157; in assay [8] it was 1.19; in [9] it was 0.868; in assay [10], -0.0662. For the same compound, the z-score in assay [2] was 0.451 (inactive); in [3], 0.215 (inactive); in assay [4] it was 1.81 (inactive); in [6], 0.649 (inactive).

As to `COC(=O)C1=CC(c2ccc(CO)cc2)=CC(C2CC2)N(Cc2cc3c(cc2Br)OCO3)C=C1C(=O)OC` (stereo not given), the composite z-score in assay [1] is 1.54; in assay [5], 2.87; in assay [7] it was 0.479; in [8], 0.092; in [9], 1.11; in assay [10], 0.46. In addition, the z-score in assay [2] is -0.644 (inactive); in assay [3], -2.47 (inactive); in [4] it was -2.01 (inactive); in assay [6] it was 0.841 (inactive).
